The list is not random: actives were taken first. Their share in the collection is about 3.8%.
ATXN viability: Viability Counterscreen for Primary qHTS for Inhibitors of ATXN expression; Potency, µM (highest dose often 56.7 µM), usual class: cytotoxic; 400,000 compounds, 0.49% hits; S2 cells (HEK-293 line with an ATXN2-luciferase reporter) viability, CellTiter-Fluor protease fluorescence, 24 h; also: nearly all actives have a fitted effect of over 40% in size
HepG2 tox-1: qHTS for Inhibitors of TGF-b: Cytotox Counterscreen. Potency, µM (titrated, usually from 46.1 µM), for the others: top-dose activity change, negative = cytotoxicity, usual class: cytotoxic. HepG2 CAGA-GFP viability, ATP luminescence, 18 h. 410,000 compounds, 0.76% hits
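HepG2 CAGA-GFP cells (1000/well, DMEM with 1% FBS) received compound, then TGF-beta at 500 pg/mL final, and were incubated 18 hours at 37 degrees C. Viability was read by CellTiter-Glo luminescence. Media-only wells were set as complete cell-killing and DMSO as no toxicity.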
ATXN2 expr inh: Primary qHTS for Inhibitors of ATXN expression | HEK-293 ATXN2-luciferase reporter, luminescence, 24 h | Potency, µM (top dose mostly 57 µM), without a hit: at the top dose activity change, negative = inhibition, usual class: inhibitors | 360,000 compounds, 0.72% hits; also: % is scaled to controls: 0 for no effect and ±100 for the full control effect; nearly all actives have a fitted effect of over 55% in size
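qHTS (up to 57 uM final) was run with 24 h compound exposure of reporter cells at 37 °C. Each well was multiplexed: SteadyGlo luminescence measured ATXN2-luciferase expression after a fluorogenic Gly-Phe-AFC viability readout (25 uM final).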
HT1080NT lethal: qHTS for induction of synthetic lethality in tumor cells producing 2HG: qHTS for the HT-1080-NT fibrosarcoma cell line; HT-1080-NT fibrosarcoma viability, CellTiter-Glo ATP luminescence, 48 h; Potency, µM (doses to about 46.1 µM), inactives show at the highest dose activity, negative = less viability, hits mostly cytotoxic; 360,000 compounds, 1.6% hits;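 also: NT is the 2HG producing partner of a matched IDH1 knockdown line; 0% = DMSO-treated cells and -100% = media-only wells without cells; nearly all actives have a fitted effect of over 55% in size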
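Viability by CellTiter-Glo luminescence after 48 h compound exposure at 37C of HT-1080-NT cells (750/well, RPMI, 5% FBS). % activity scaled between DMSO wells and medium-only wells, then curve-fitted and categorized by curve class.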
TGFb inhibitor: qHTS for Inhibitors of TGF-b; 410,000 compounds, 1.2% hits; Potency, µM (highest dose often 46.1 µM), for the others: top-dose activity, negative = inhibition, most hits filed as inhibitors; HepG2 CAGA-GFP TGF-b/SMAD3 reporter, GFP fluorescence, 18 h; TGF-beta stimulated, 500 pg/mL final; AID 588855, 2011; also: % is scaled to controls: 0 for no effect and ±100 for the full control effect; nearly all actives have a fitted effect of over 65% in size
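HEPG2 CAGA-GFP, 1000 cells/well; 2 h settle, 37 C; cpd via pin tool; TGF-b 500 pg/mL final; 18 h, 37 C; GFP imaging ex488/em500-530; %Activity normalised to -TGF-b and +DMSO controls; CRC fit, curve class.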
HT1080 IDH1KD tx: qHTS for induction of synthetic lethality in tumor cells producing 2HG: qHTS for the HT-1080-IDH1KD cell line. HT-1080 IDH1 knockdown viability, ATP luminescence, 48 h. Potency, µM (top dose mostly 46.1 µM), for inactives: top-dose activity, negative = toxicity, actives largely listed as cytotoxic. 360,000 compounds, 2% hits. AID 686971, 2013;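 also: 0% = DMSO wells and -100% = cell-free medium wells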
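CellTiter-Glo luminescence after 48 h compound exposure at 37 degrees C of IDH1-knockdown HT-1080 cells in 5% FBS RPMI. %Activity scaled between DMSO wells and cell-free media wells, with curves fitted and assigned curve classes.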
TGFb CAGA inh: qHTS for Inhibitors of TGF-b: Confirmation of Cherry Picks; shares compounds with TGFb inhibitor; Potency, µM (doses to about 46.1 µM), without a hit: at the top dose activity, negative = inhibition, usual class: inhibitors; HepG2 CAGA-GFP TGF-b reporter, GFP fluorescence, 18 h; cells stimulated with TGF-beta, 500 pg/mL; AID 720534, 2013; 1,600 compounds, 63% hits; also: % is scaled to controls: 0 for no effect and ±100 for the full control effect; nearly all actives have a fitted effect of over 65% in size
HepG2 tox-2: qHTS for Inhibitors of TGF-b: Cytotox Counterscreen for Cherry Picks; shares compounds with TGFb inhibitor; HepG2 CAGA-GFP viability, ATP luminescence, 18 h; cells stimulated with TGF-beta, 500 pg/mL; Potency, µM (titrated, usually from 46.1 µM), for the others: at the highest dose activity, negative = cytotoxicity, actives largely listed as inhibitors; 1,600 compounds, 27% hits; AID 720535, 2013; also: % is scaled to controls: 0 for no effect and ±100 for the full control effect; nearly all actives have a fitted effect of over 70% in size
TGFb CCL64 inh: qHTS for Inhibitors of TGF-b: CCL64 Cells Orthogonal Assay for Cherry Picks; CCL64 CAGA-GFP reporter, TGF-b stimulated, GFP fluorescence, 18 h; 1,600 compounds, 41% hits; shares compounds with TGFb inhibitor; Potency, µM (titrated, usually from 46.1 µM), without a hit: top-dose activity, negative = inhibition, most hits filed as inhibitors; also: nearly all actives have a fitted effect of over 65% in size
TGFb COP inh: qHTS for Inhibitors of TGF-b: Hit Validation in HepG2 Cells using COP promoter | Potency, µM (highest dose often 46.1 µM), without a hit: at the top dose activity, negative = inhibition, most hits filed as inhibitors | shares compounds with TGFb inhibitor | AID 720537, 2013 | 1,600 compounds, 3% hits | HepG2 COP-GFP TGF-b reporter, GFP fluorescence, 18 h; cells stimulated by added recombinant TGF-beta; also: nearly all actives have a fitted effect of over 70% in size
* marks the source's active call; other numbers are inactive results; i = inactive; ? = inconclusive; / = no result given; [ ] = remark or other dose. Calls follow the shape of the dose curve; as a rule, active = well fitted curve in the direction sought with a large enough effect; inconclusive = small, poorly fitted or top-dose-only effect, or another doubt; inactive = no such curve, though single readings can be large; an effect the other way counts as inactive or inconclusive. Potency is read from the fitted curve at half-maximal effect.

SMILES	ATXN viability	HepG2 tox-1	ATXN2 expr inh	HT1080NT lethal	TGFb inhibitor	HT1080 IDH1KD tx	TGFb CAGA inh	HepG2 tox-2	TGFb CCL64 inh	TGFb COP inh
Cc1ccc2sc(N(CCCN(C)C)C(=O)CCS(=O)(=O)c3ccccc3)nc2c1C	/	6.3µM*	?	?	5.6µM*	?	?	?	3.3µM*	?
O=C(Oc1c(CN2CCOCC2)cc(Cl)c2cccnc12)c1cccs1	?	-62%	?	2.9µM*	7.1µM*	3.7µM*	?	?	16µM*	14%
COc1cc(C(=O)OCCN2CCOCC2)cc(OC)c1OC	i	-45%	-1%	9%	2%	11%	/	/	/	/
CCCCCCCCCCCCCCCCCCN(C)C	i	/	5%	/	/	/	/	/	/	/
CCCCC(=O)NC(c1ccc(N(C)C)cc1)c1ccc2cccnc2c1O (configuration not stated)	?	-62%	?	?	?	?	/	/	/	/
Cc1noc2ncnc(Oc3cc(Cl)ccc3Cl)c12	?	-27%	-7%[11.3 µM]	?	?	9%	18µM*	?	?	17%
CCCNC(=O)CS(=O)(=O)Cc1nc(-c2ccccc2C)oc1C	?	-15%	-11%	-6%	2%	1%	/	/	/	/
CN(C(=O)Cn1ncc2c1-c1ccccc1OC2)c1ccc(Br)cc1	i	-18%	4%	/	?	/	/	/	/	/
Cc1ccc(NC(=O)c2ccccc2NS(=O)(=O)c2ccc(Cl)s2)cc1S(=O)(=O)N1CCOCC1	?	-51%	?	?	?	?	13µM*	?	8.2µM*	61%
O=S(=O)(NCCc1csc2nc(-c3ccc(Cl)cc3)nn12)c1ccc(Oc2ccccc2)cc1	/	-4%	/	/	0%	/	/	/	/	/
COc1ccc2nc(C)cc(Nc3ccccc3OC)c2c1	i	-46%	/	-5%	-6%	-10%	/	/	/	/
C=C1C=C(C(F)F)n2ncc(C(=O)NCCc3ccc(Cl)cc3)c2N1	/	-25%	/	/	-18%	/	/	/	/	/
COc1ccc(OC)c(C2SCCN2S(=O)(=O)c2cccc(C(F)(F)F)c2)c1 (configuration not stated)	i	-20%	-5%	-6%	?	-7%	?	-21%	-15%	-4%

Source: PubChem BioAssay (National Center for Advancing Translational Sciences (NCATS))
